Measured values published in PubChem BioAssay (NCATS).
Results filed as inconclusive are left out. Activity calls are given as the source filed them. Calls come from the whole dose curve; as a rule, active = well fitted inhibition curve with a large enough effect; inconclusive = small, poorly fitted or top-dose-only effect; inactive = no such curve, though single readings can be large or run the other way.

Experiment: BET inhibitor-based combinations targeting novel dependencies in MECOM-rearranged (r) AML: OCI-AML3 cell line (AID 2202232); note: nearly all actives have a fitted effect of over 35% in size
Conditions: CellTiter-Glo luminescence, 48 h; Potency: OCI-AML3 viability; series mostly up to 46 µM; viability (% of control): at the top concentration
Outline: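 Viability of cells (500 per well) is scored by luminescent CellTiter-Glo at 48 hr post-dosing. Eleven-point titrations are normalized to DMSO and empty controls and reduced to AUC values.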
Potency is the fitted concentration of half-maximal effect.

SMILES | Potency
CO[C@@H]1[C@H](N(C)C(=O)c2ccccc2)C[C@H]2O[C@]1(C)n1c3ccccc3c3c4c(c5c6ccccc6n2c5c31)C(=O)NC4 | 3.32 µM (active)
CCCCCCOC(=O)NC(=N)c1ccc(NCc2nc3cc(C(=O)N(CCC(=O)OCC)c4ccccn4)ccc3n2C)cc1 | 8.33 µM (active)
CCCCCCNC(=O)n1cc(F)c(=O)[nH]c1=O | 1.86 µM (active)

Experiment: BET inhibitor-based combinations targeting novel dependencies in MECOM-rearranged (r) AML: MV-4-11 cell line (AID 2202233); note: nearly all actives have a fitted effect of over 45% in size;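 for viability, % of control: plate controls were DMSO for no effect and blank wells for full effect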
Conditions: MV-4-11 AML viability, CellTiter-Glo luminescence, 48 h; series mostly up to 46 µM; viability, % of control: at the top concentration
Outline: (§1)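 Using pin-tool transfer, drugs were added in 11 doses to cells (500/well), incubated 48 hr, and assessed with CellTiter-Glo. Z-AUC is a mean-centring transformation applied separately to each screened line.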

SMILES | Potency | viability, % of control
CO[C@@H]1[C@H](N(C)C(=O)c2ccccc2)C[C@H]2O[C@]1(C)n1c3ccccc3c3c4c(c5c6ccccc6n2c5c31)C(=O)NC4 | 0.0934 µM (active) | 
NC(=O)c1ccc(I)c([N+](=O)[O-])c1 | 16.6 µM (active) | 
c1coc(CNc2ncnc3nc[nH]c23)c1 |  | 91.8% (inactive)
CCCCCCOC(=O)NC(=N)c1ccc(NCc2nc3cc(C(=O)N(CCC(=O)OCC)c4ccccn4)ccc3n2C)cc1 | 8.33 µM (active) | 
N[C@H](CSC(c1ccccc1)(c1ccccc1)c1ccccc1)C(=O)O |  | 92.3% (inactive)
CC[C@@H]1C(=O)N(C)c2cnc(Nc3ccc(C(=O)NC4CCN(C)CC4)cc3OC)nc2N1C1CCCC1 | 0.105 µM (active) | 
CCOC(=O)O[C@]1(C(=O)OCCl)CC[C@H]2[C@@H]3CCC4=CC(=O)C=C[C@]4(C)[C@H]3[C@@H](O)C[C@@]21C |  | 64.8% (inactive)
NCc1c[nH]c(=S)n1[C@H]1CCc2c(F)cc(F)cc2C1 |  | 94.5% (inactive)
CC[C@@H](C)[C@H](NC(=O)[C@H](CC1CCCCC1)NC(=O)c1ccno1)C(=O)N1CCC2(CCc3ccccc32)CC1 |  | 1.56% (inactive)
O=c1ncn2nc(Sc3ccc(F)cc3F)ccc2c1-c1c(Cl)cccc1Cl | 20.9 µM (active) | 
CCN(CC)CCOc1ccc(Cc2ccccc2)cc1 |  | 86.3% (inactive)
C[C@]12CC[C@@H]3c4ccc(O)cc4C[C@@H](CCCCCCCCCS(=O)CCCC(F)(F)C(F)(F)F)[C@H]3[C@H]1CC[C@H]2O (some centres undefined) | 9.34 µM (active) | 
CN(C)c1ccc2cc(C(=O)N[C@@H](CCCN=C(N)CCl)C(=O)NCc3ccccc3)ccc2c1 |  | 3.03% (inactive)
CCCCCCNC(=O)n1cc(F)c(=O)[nH]c1=O | 1.66 µM (active) | 
Cc1nnc(NS(=O)(=O)c2ccc(N)cc2)s1 |  | 103% (inactive)

Experiment: BET inhibitor-based combinations targeting novel dependencies in MECOM-rearranged (r) AML: HNT-34 cell line (AID 2202234); note: nearly all actives have a fitted effect of over 35% in size;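 for viability (% of control): plate controls were vehicle wells for no effect and cell-free wells for full effect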
Conditions: HNT-34 AML viability, CellTiter-Glo luminescence, 48 h; series mostly up to 46 µM; viability (% of control): at the top concentration
Outline: as §1

SMILES | Potency | viability (% of control)
CC(C)c1ccc2oc3nc(N)c(C(=O)O)cc3c(=O)c2c1 | 14.8 µM (active) | 
CC(=O)Oc1cc2c(s1)CCN(C(C(=O)C1CC1)c1ccccc1F)C2 (centres undefined) |  | 81.5% (inactive)
CCC(c1ccc(O)cc1)C(CC)c1ccc(O)cc1 (centres undefined) |  | 86.7% (inactive)
CC(C)Oc1ccc2c(=O)c(-c3ccccc3)coc2c1 |  | 96% (inactive)
CCC(=O)O[C@]1(C(=O)CCl)[C@@H](C)C[C@H]2[C@@H]3CCC4=CC(=O)C=C[C@]4(C)[C@@]3(F)[C@@H](O)C[C@@]21C | 20.9 µM (active) | 
O=c1cc(-c2ccccc2)oc2cc(O)cc(O)c12 | 23.5 µM (active) | 
CCOc1cc(N)c(Cl)cc1C(=O)NCC1CN(Cc2ccc(F)cc2)CCO1 (centres undefined) |  | 91.8% (inactive)
CC(=O)O[C@]1(C(C)=O)CC[C@H]2[C@@H]3C=C(C)C4=CC(=O)CC[C@]4(C)[C@H]3CC[C@@]21C | 18.6 µM (active) | 
COC(=O)C[C@](O)(CCCC(C)(C)O)C(=O)O[C@@H]1C(OC)=C[C@]23CCCN2CCc2cc4c(cc2[C@H]13)OCO4 | 0.0417 µM (active) | 
COc1ccc(C[C@@H](C)[C@@H](C)Cc2ccc(OC)c(OC)c2)cc1OC |  | 67.1% (inactive)
CC(COc1ccccc1)N(CCCl)Cc1ccccc1 (centres undefined) | 16.6 µM (active) | 
CCCCC(=O)O[C@]1(C(=O)CO)[C@@H](C)C[C@H]2[C@@H]3CCC4=CC(=O)C=C[C@]4(C)[C@@]3(F)[C@@H](O)C[C@@]21C | 14.8 µM (active) | 
CCN(c1ccccc1)c1cc(NC)[n+](C)c(C)n1 |  | 109% (inactive)
COc1ccccc1C(=O)Nc1cc2c(cc1N1CCCCC1)n(C)c(=O)n2C |  | 81.8% (inactive)
CCCCCCCN(CC)CCCC(O)c1ccc(NS(C)(=O)=O)cc1 (centres undefined) |  | 58% (inactive)
CCOC(=O)c1c(C)n(C)c2ccc(O)cc12 |  | 97% (inactive)
